Paper PMC11006913

Each sequence was assayed against CRX (Homo sapiens, UniProt O43186 26-111, R41L) (assay: PBM; 200 nM protein, PBS). Details: dsDNA, one strand shown.
Chain of CRX (O43186 26-111 R41L): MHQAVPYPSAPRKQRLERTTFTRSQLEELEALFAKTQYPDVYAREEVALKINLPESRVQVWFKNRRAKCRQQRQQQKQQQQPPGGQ
In the case of CGTATTAA, the binding signal is reported as 11.2 upbm affinity estimate (log intensity, higher = more binding, comparable within an allelic series).
In the case of CGTATTAG, the binding signal is reported as 10.6 upbm affinity estimate (log intensity, higher = more binding, comparable within an allelic series).
For TGTATTAA, the binding signal was 10.9 upbm affinity estimate (log intensity, higher = more binding, comparable within an allelic series).
